This is a sample that favours compounds with a hit; in the whole collection about 4.1% have one here.
NSD2 HMT inh: inhibitors of human histone methyltransferase NSD2. NSD2 peptide methylation, AlphaScreen, 120 min. 0.54% of 310,000 active. AID 743445. inhibition, % at 12.5 µM; in the data active = inhibition above about 50%
CFTR F508del cor: CFTR F508del correction in bronchial cells; CFBE cells, YFP halide quenching; stimulated with forskolin plus potentiator P3; % fluorescence drop versus neutral controls; activity (quench increase), % at 7.58 µM; 0.36% of 350,000 active; AID 720511;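 active = mean added fluorescence quench of at least 8% versus neutral control, with both replicates also reaching 8%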;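 also: cells transiently co-express mutant CFTR-F508del with the halide-sensitive YFP; corrector assay measuring rescue of mutant channel to the surface after 24 h compound exposure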
CASP6 VEID inh: inhibitors of human caspase-6; purified caspase-6, Z-VEID-R110 cleavage fluorescence; inhibition, % at 12.5 µM; 0.53% of 350,000 active;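 active = mean inhibition across replicates at least about 35%, with every replicate also reaching that limit, limit read from the data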
Target sequence (P55212 24-179 limits assumed): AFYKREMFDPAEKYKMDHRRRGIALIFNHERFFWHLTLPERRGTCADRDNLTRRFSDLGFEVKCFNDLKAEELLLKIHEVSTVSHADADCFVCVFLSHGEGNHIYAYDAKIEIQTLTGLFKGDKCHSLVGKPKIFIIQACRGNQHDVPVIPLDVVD
Target sequence (P55212 194-293 limits assumed): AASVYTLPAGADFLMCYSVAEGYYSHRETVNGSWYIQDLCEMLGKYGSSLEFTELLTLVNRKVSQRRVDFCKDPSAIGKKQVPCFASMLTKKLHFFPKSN
ALR H2O2 inh: human ALR oxidase inhibition via reduced H2O2 | P55789 | purified ALR, DTT oxidation, H2O2 HRP-luminol luminescence | inhibition, % (no concentration beside the values) | 3.8% of 290,000 active;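 active = mean replicate inhibition above about 79%, with every replicate also reaching it, limit read from the data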
Target sequence (P55789 whole entry, looked up): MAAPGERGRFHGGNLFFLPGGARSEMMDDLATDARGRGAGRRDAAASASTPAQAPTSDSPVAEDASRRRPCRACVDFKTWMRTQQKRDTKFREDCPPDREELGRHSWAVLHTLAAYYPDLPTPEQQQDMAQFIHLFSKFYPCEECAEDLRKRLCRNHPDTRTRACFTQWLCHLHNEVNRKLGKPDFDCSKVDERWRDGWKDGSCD
HIV Env fusion: HIV envelope-mediated fusion inhibition | HeLa-JRFL Env/CEM21 cell fusion, luciferase | inhibition, % at 12.3 µM | 1.1% of 360,000 active;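 active = mean replicate inhibition score of at least 50 and every replicate individually at or above 50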
PglD inh: blocks C. jejuni PglD acetyltransferase activity; AID 602405; inhibition, % at 12.5 µM; 0.098% of 360,000 active; purified PglD enzyme, DTNB colorimetric CoA detection; in the data active = inhibition above about 16%, passing the limit was not always enough
Hits are given with their value; [ ] = another dose, or the depositor's remark.

Results for CN(C)C(=O)C[C@H]1C=C[C@H](NC(=O)C2CCOCC2)[C@@H](CO)O1 ?
CFTR F508del cor: inactive; CASP6 VEID inh: inactive

Results for Cc1onc(-c2ccccc2)c1C(=O)NNC(=S)NC(=O)/C=C/c1ccccc1 ?
NSD2 HMT inh: inactive; CFTR F508del cor: inactive; CASP6 VEID inh: inactive; ALR H2O2 inh: 76

How did CCCN1C=CC(=C2C(=O)c3ccccc3C2=O)C=C1 do in these assays?
NSD2 HMT inh: inactive; ALR H2O2 inh: inactive; HIV Env fusion: 107.1; PglD inh: inactive

Results for CCOC(=O)C1CCN(S(=O)(=O)c2cccc(-c3csc(C)n3)c2)CC1 ?
NSD2 HMT inh: inactive; ALR H2O2 inh: 98.6; PglD inh: inactive

Results for O=C(C[C@@H]1C=C[C@@H](NC(=O)C2CC2)[C@@H](CO)O1)NCCc1cscn1 ?
CFTR F508del cor: inactive; CASP6 VEID inh: inactive; HIV Env fusion: inactive

Results for CC(C)C[C@H](NC(=O)c1[nH]cnc1C(=O)N[C@@H](Cc1ccccc1)C(=O)OCc1ccccc1)C(=O)OCc1ccccc1 ?
CFTR F508del cor: inactive; CASP6 VEID inh: inactive; ALR H2O2 inh: inactive; HIV Env fusion: inactive; PglD inh: inactive

Results for Cc1ccc(NC(=O)c2sc(C)nc2C)c(C)c1 ?
NSD2 HMT inh: inactive; CFTR F508del cor: inactive; CASP6 VEID inh: 51; ALR H2O2 inh: inactive; HIV Env fusion: inactive

How did Cc1ccc(-c2csc(N=C(N)N)n2)cc1 do in these assays?
NSD2 HMT inh: inactive; CFTR F508del cor: inactive; CASP6 VEID inh: inactive; ALR H2O2 inh: 99; HIV Env fusion: inactive; PglD inh: inactive

What do the screens show for `C[C@@H]1CCCCO[C@H](CN(C)S(=O)(=O)c2cccs2)[C@H](C)CN([C@H](C)CO)C(=O)c2cc(NC(=O)Nc3ccccc3)ccc2O1`?
CFTR F508del cor: inactive; CASP6 VEID inh: inactive; HIV Env fusion: inactive; PglD inh: inactive

Results for CN(C(=O)CCN1C(=O)C(C)(C)Nc2ccccc21)c1ccccc1 ?
NSD2 HMT inh: inactive; ALR H2O2 inh: inactive; HIV Env fusion: inactive; PglD inh: inactive

How did COc1ccc(C(=O)NNC(=S)NC(=O)c2cc(-c3ccccc3)nc3ccccc23)cc1 do in these assays?
NSD2 HMT inh: inactive; ALR H2O2 inh: inactive; HIV Env fusion: inactive; PglD inh: inactive

What do the screens show for `CCCc1cn([C@@H]2C[C@@H]3O[C@H](CO)CC[C@@H]3O[C@@H]2CCc2ccc(-c3cccc(OC)c3)cc2)nn1`?
CFTR F508del cor: inactive; CASP6 VEID inh: inactive

How did CCN(C(=O)CSc1nc(-c2ccccc2)c(-c2ccccc2)[nH]1)C1CCS(=O)(=O)C1 (stereo unspecified) do in these assays?
NSD2 HMT inh: inactive; ALR H2O2 inh: 98.9; PglD inh: inactive

What do the screens show for `CCOc1cc(CNc2ccc3[nH]c(=O)[nH]c3c2)ccc1OCC(=O)NC(C)(C)C`?
NSD2 HMT inh: inactive; ALR H2O2 inh: 91; PglD inh: inactive

How did O=C(COC(=O)Cc1ccsc1)Nc1cccc(F)c1 do in these assays?
NSD2 HMT inh: inactive; CFTR F508del cor: 16.4; CASP6 VEID inh: inactive; ALR H2O2 inh: inactive; PglD inh: inactive

What do the screens show for `Cc1cc(NC(=O)COc2ccc(F)c(Cl)c2)no1`?
NSD2 HMT inh: inactive; CFTR F508del cor: inactive; CASP6 VEID inh: inactive; ALR H2O2 inh: inactive; HIV Env fusion: 65; PglD inh: inactive

What do the screens show for `CC(=O)N1CC2(C1)[C@@H](c1ccc(-c3ccc(F)cc3)cc1)[C@@H](CO)N2C(C)=O`?
CFTR F508del cor: inactive; CASP6 VEID inh: inactive

Results for Cc1nn(-c2ccccc2)cc1/C=N/NC(N)=S ?
NSD2 HMT inh: inactive; CFTR F508del cor: inactive; CASP6 VEID inh: inactive; ALR H2O2 inh: 97; HIV Env fusion: inactive; PglD inh: inactive

Results for COC(=O)c1sccc1NC(=O)c1ccccc1C(=O)O ?
NSD2 HMT inh: inactive; CFTR F508del cor: inactive; CASP6 VEID inh: inactive; ALR H2O2 inh: inactive; HIV Env fusion: inactive

Results for Cc1oc(-c2ccccc2F)nc1CS(=O)CC(=O)NCc1ccc(Cl)cc1 (stereo unspecified) ?
NSD2 HMT inh: inactive; CFTR F508del cor: inactive; CASP6 VEID inh: inactive; ALR H2O2 inh: inactive; HIV Env fusion: inactive

How did COc1ccc(CNC(=O)CCS(=O)(=O)c2ccc(Br)cc2)cc1 do in these assays?
NSD2 HMT inh: inactive; CFTR F508del cor: inactive; CASP6 VEID inh: 57; ALR H2O2 inh: inactive; HIV Env fusion: inactive; PglD inh: inactive

What do the screens show for `O=C(C[C@H]1CC[C@@H]2[C@H](COC[C@@H](O)CN2C(=O)c2ccc(F)cc2)O1)Nc1ccc(-c2ccccc2)cc1`?
CFTR F508del cor: inactive; CASP6 VEID inh: inactive; HIV Env fusion: inactive; PglD inh: inactive

What do the screens show for `CCCN(CC1CC1)C(=O)CSc1ncnc2sc(C)c(C)c12`?
NSD2 HMT inh: inactive; ALR H2O2 inh: inactive; HIV Env fusion: 68.6; PglD inh: inactive

What do the screens show for `COc1cc(CNn2c(C)n[nH]c2=S)cc(Cl)c1OCC(=O)NC(C)(C)C`?
NSD2 HMT inh: inactive; CFTR F508del cor: inactive; CASP6 VEID inh: inactive; ALR H2O2 inh: inactive; HIV Env fusion: inactive; PglD inh: inactive

How did O=C(C[C@H]1C[C@H]2c3cc(NC(=O)Nc4ccccc4)ccc3O[C@H]2[C@@H](CO)O1)NCc1ccncc1 do in these assays?
CFTR F508del cor: inactive; CASP6 VEID inh: inactive; HIV Env fusion: inactive; PglD inh: inactive

How did O=C(C[C@@H]1CC[C@@H]2[C@H](COC[C@@H](O)CN2S(=O)(=O)c2ccc(Cl)cc2)O1)NCCN1CCCCC1 do in these assays?
CFTR F508del cor: inactive; CASP6 VEID inh: inactive

Results for Cc1ccc([N+](=O)[O-])cc1N=Nc1c(-c2ccc([N+](=O)[O-])cc2)[nH]n(C(N)=S)c1=O ?
PglD inh: inactive

What do the screens show for `CSc1cccc(NC(=O)Nc2ccccc2C(N)=O)c1`?
NSD2 HMT inh: inactive; CFTR F508del cor: inactive; CASP6 VEID inh: inactive; ALR H2O2 inh: 91; HIV Env fusion: inactive; PglD inh: inactive

What do the screens show for `CCN(CC)S(=O)(=O)c1ccc(S(=O)(=O)N(CC(=O)Nc2ccccc2)CC2CCCO2)cc1` (stereo unspecified)?
NSD2 HMT inh: inactive; ALR H2O2 inh: 97.9; HIV Env fusion: inactive

How did COc1ccc2c3c(n(C)c2c1)[C@@H](CO)N(C)CC31CN(C(=O)c2ccccc2F)C1 do in these assays?
CFTR F508del cor: inactive

What do the screens show for `Cc1ccc(S(=O)(=O)N2CCN(S(=O)(=O)N3CCCCC3)CC2)c(C)c1`?
CFTR F508del cor: inactive; CASP6 VEID inh: inactive; ALR H2O2 inh: 100

Screening data: PubChem BioAssay, Broad Institute
